ELG1 repair inh: qHTS screen for small molecules that inhibit ELG1-dependent DNA repair in human embryonic kidney (HEK293T) cells expressing luciferase-tagged ELG1. Potency, µM (highest dose often 46.1 µM), inactives show at the top dose activity change, negative = inhibition, hits mostly inhibitors. HEK293T ELG1-luciferase reporter, luminescence, 16 h; DNA damage induced by 5-fluorouridine. 2.3% of 330,000 active; note: nearly all actives have a fitted effect of over 55% in size
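Reporter activity after DNA damage by 5-fluorouridine is monitored. Compound-treated cells incubate 16 hr at 37 °C, then ONE-Glo is added for 30 min before luminescence reading.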
TDP1 cell CPT: qHTS for Inhibitors of human tyrosyl-DNA phosphodiesterase 1 (TDP1): qHTS in cells in presence of CPT. chicken DT40 Tdp1-/-;hTDP1 cells + 20 nM CPT, ATP luminescence, 48 h. Potency, µM (titrated, usually from 46.2 µM), inactives show top-dose activity change, negative = growth inhibition, hits mostly inhibitors. 12% of 420,000 active; note: nearly all actives have a fitted effect of over 55% in size
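Chicken DT40 Tdp1-/- cells complemented with human TDP1, 400 cells/well, exposed to compounds plus 20 nM camptothecin for at least 48 h at 37 C; viability read as ATP content by CellTiter-Glo luminescence.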
Gal4-VP16 FLuc: VP16 counterscreen qHTS for inhibitors of ROR gamma transcriptional activity. Drosophila S2 Gal4-VP16 UAS-luciferase, luminescence, 20 h. Potency, µM (highest dose often 53.6 µM), without a hit: at the highest dose activity, negative = inhibition, usual class: inhibitors. 3.5% of 310,000 active. AID 2546, 2010;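 note: Gal4-VP16 expression switched on by copper sulfate through the metallothionein promoter; nearly all actives have a fitted effect of over 50% in size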
DT40 TDP1 no CPT: qHTS for Inhibitors of human tyrosyl-DNA phosphodiesterase 1 (TDP1): qHTS in cells in absence of CPT. DT40 Tdp1-/- hTDP1 cells, no CPT, ATP luminescence, 48 h. Potency, µM (doses to about 46.2 µM), for inactives: top-dose activity change, negative = growth inhibition, hits mostly inhibitors. 15% of 420,000 active; note: nearly all actives have a fitted effect of over 55% in size
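Chicken DT40 Tdp1-/- cells complemented with human TDP1, screened without camptothecin (DMSO vehicle only), 400 cells/well. Compounds pin-transferred, cells incubated at 37 °C for at least 48 hr. Growth read as ATP-dependent luminescence (CellTiter-Glo, 30 min at RT).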
ALOX12 inh: Primary qHTS assay for inhibitors of human arachidonate 12S-lipoxygenase (ALOX12): Round 2; Polyunsaturated fatty acid lipoxygenase ALOX12 (Homo sapiens), P18054; purified 12hLO, xylenol orange hydroperoxide absorbance; Potency, µM (titrated, usually from 108 µM), without a hit: at the top dose activity change, negative = inhibition, actives largely listed as inhibitors; 1.1% of 580,000 active
Target sequence (P18054 whole entry, looked up): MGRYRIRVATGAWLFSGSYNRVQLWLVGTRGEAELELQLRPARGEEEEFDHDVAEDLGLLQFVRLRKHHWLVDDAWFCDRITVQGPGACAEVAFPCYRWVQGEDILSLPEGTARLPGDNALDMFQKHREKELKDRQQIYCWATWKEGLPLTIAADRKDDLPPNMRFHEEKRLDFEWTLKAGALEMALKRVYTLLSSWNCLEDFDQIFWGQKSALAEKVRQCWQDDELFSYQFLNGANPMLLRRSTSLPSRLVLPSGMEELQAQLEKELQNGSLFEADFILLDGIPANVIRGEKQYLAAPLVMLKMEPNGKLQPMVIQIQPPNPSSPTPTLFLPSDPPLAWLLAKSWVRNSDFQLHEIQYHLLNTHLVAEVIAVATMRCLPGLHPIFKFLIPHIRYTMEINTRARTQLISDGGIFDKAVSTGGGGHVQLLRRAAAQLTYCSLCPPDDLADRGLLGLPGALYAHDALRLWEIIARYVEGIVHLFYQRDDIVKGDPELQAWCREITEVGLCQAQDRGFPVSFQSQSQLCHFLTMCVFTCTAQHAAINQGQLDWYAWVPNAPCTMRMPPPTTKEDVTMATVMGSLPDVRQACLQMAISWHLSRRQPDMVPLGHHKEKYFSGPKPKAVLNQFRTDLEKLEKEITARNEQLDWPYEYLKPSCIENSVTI
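Purified human 12hLO at 150 nM in 25 mM Hepes, 0.01% Triton X-100, pH 7.0, preincubated 15 min at room temperature with compound. Reaction started with 40 uM arachidonic acid, 30 min at room temperature. Hydroperoxide measured by Fe-xylenol orange, 573/405 nm absorbance ratio.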
RORgamma inh: qHTS for inhibitors of ROR gamma transcriptional activity | Nuclear receptor ROR-gamma (Mus musculus), P51450 | Drosophila S2 Gal4-RORgamma UAS-luciferase reporter, 20 h | Potency, µM (titrated, usually from 53.6 µM), for inactives: top-dose activity change, negative = inhibition, actives largely listed as inhibitors | 5.4% of 310,000 active | AID 2551, 2010; note: nearly all actives have a fitted effect of over 60% in size
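Drosophila Schneider cells stably carrying a metallothionein-driven Gal4 DBD–ROR gamma fusion and a UAS-Photinus luciferase reporter were exposed to compound for 1 hr, then induced with copper sulfate (700 uM final) for 20 hr at ambient temperature before luminescence reading.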
Numbers without * were called inactive; ? = inconclusive; nt = not tested or not shown; [ ] = another dose, or the depositor's remark. This is a sample that favours compounds with a hit; in the whole collection about 15% have one here. Calls come from the whole dose curve; as a rule, active = well fitted curve in the direction sought with a large enough effect; inconclusive = small, poorly fitted or top-dose-only effect, or another doubt; inactive = no such curve, though single readings can be large; an effect the other way counts as inactive or inconclusive. % is set by controls: 0 for no effect and ±100 for the full control effect; potency is the fitted concentration of half-maximal effect.

SMILES	ELG1 repair inh	TDP1 cell CPT	Gal4-VP16 FLuc	DT40 TDP1 no CPT	ALOX12 inh	RORgamma inh
Oc1cc(O)cc(C=Cc2ccc(O)c(O)c2)c1	nt	nt	nt	nt	3.1µM*	nt
COC(=O)c1ccc(OC(=O)c2ccc(OCc3c(C)noc3C)c(OC)c2)cc1	11%	nt	6%	nt	nt	6%
Cc1ccc2c(CN3CCN(Cc4ccccc4Cl)CC3)cc(=O)oc2c1	nt	16µM*	nt	23µM*	-17%	nt
Cc1c(Cl)c(-c2n[nH]c(=S)n2Cc2ccco2)nn1C	5%	-3%	-24%	-19%	?	11µM*
Cc1ccccc1-n1c(SCC(=O)O)nc2sc3c(c2c1=O)CCCC3	-2%	-18%	-10%	-1%	0%	12%
CCCCNC(=O)c1nc(-c2ccc(C(F)(F)F)cc2)oc1-c1ccccc1	nt	-24%	nt	-20%	-6%	nt
CC(/C=N/NC(=O)c1cccs1)=C\c1ccccc1	?	-6%	-21%	8.2µM*	-16%	?
CCOC(=O)c1ccc(NC(=O)CSc2nc3c(-c4ccccc4)c[nH]c3c(=O)n2CC)cc1	nt	nt	nt	nt	-10%	nt
CCN(CC)S(=O)(=O)c1cccc(NC(=O)COC(=O)c2cc(C)oc2C)c1	21µM*	-25%	1%	?	-1%	21%
Cc1cccc(N(Cc2ccccc2)C(=O)C2CCN(C(=O)c3ccccc3C)CC2)c1	-19%	12µM*	nt	5.8µM*	324%	nt
NC(N)=NCCCS(=O)(=O)Nc1ccc(Nc2c3ccccc3nc3cc([N+](=O)[O-])ccc23)cc1	nt	9.2µM*	nt	16µM*	?	nt
COc1ccccc1N1CCN(C(=O)c2oc3ccc(F)cc3c2C)CC1	?	21µM*	-1%	16µM*	-11%	14%
CN(CCc1ccccc1)C(=O)c1ccc(NC(=O)Cc2ccc(NC(=O)C3CCN(S(=O)(=O)c4cccc([N+](=O)[O-])c4)CC3)cc2)cc1	nt	?	nt	9.2µM*	1%	nt
O=C(NCC1CCCCC1)C1(CCO)CCN(c2ncccn2)C1 (configuration not stated)	nt	nt	nt	nt	11%	nt
COc1ccc(NS(=O)(=O)c2ccc(-c3coc(C)n3)cc2)c(OC)c1	?	23µM*	-24%	-29%	0%	?
O=C(O)CCC1CCCN(S(=O)(=O)c2cccc(F)c2)C1 (configuration not stated)	nt	nt	nt	nt	2%	nt
Cc1ccc(N2CC(c3nnc(NC(=O)c4ccc(NC(=O)C(C)C)cc4)s3)CC2=O)cc1Cl (configuration not stated)	nt	nt	nt	nt	9%	nt
Cc1csc2ncnc(NNC(=O)c3ccc(Cl)cc3)c12	-9%	?	4.5µM*	10µM*	-1%	1.8µM*
CNC(=O)c1sc(N2N=C3/C(=C\c4ccccc4)CCCC3C2c2ccccc2)nc1C (configuration not stated)	nt	?	nt	26µM*	-18%	nt
Cc1ccc2oc(C(=O)N(Cc3cccc(Cl)c3)C3CCS(=O)(=O)C3)cc(=O)c2c1 (configuration not stated)	nt	nt	nt	nt	-1%	nt
O=C(NCCCN1CCCC1)C1CCN(C(=O)c2cc3sccc3n2Cc2ccc(F)cc2)CC1	7%	16µM*	0%	?	2%	-4%
CC1=C/C(=N\OS(=O)(=O)c2ccccc2)C(C)=CC1=O	?	0.58µM*	2.5µM*	0.82µM*	0%	1.1µM*
Cc1ccccc1CN(C)CC(O)COc1ccc(-c2ccccc2)cc1 (configuration not stated)	nt	nt	nt	nt	29%	nt
O=C(O)CC/C(=C/c1ccc(OC(F)F)cc1)c1nc2ccccc2s1	nt	nt	nt	nt	3%	nt
Cn1c(C(=O)N2CCN(C(=O)c3ccccc3F)CC2)cc2ccccc21	nt	nt	nt	nt	16%	nt
SMILES	ELG1 repair inh	TDP1 cell CPT	Gal4-VP16 FLuc	DT40 TDP1 no CPT	ALOX12 inh	RORgamma inh
COc1ccc(CC(N)c2csc(NC(=O)Nc3ccccc3Cc3ccccc3)n2)cc1 (configuration not stated)	nt	21µM*	nt	16µM*	?	nt
S=c1[nH]nc(C2CCCCC2)n1/N=C/c1ccco1	-7%	-3%	?	-5%	?	?
CCNC(=O)Nc1cc(S(=O)(=O)Nc2ccc(OC)cc2)ccc1N1CCOCC1	15%	2.3µM*	nt	0.73µM*	nt	nt
Cc1cccc(OCC(=O)Nc2ccc(S(=O)(=O)N(Cc3ccccc3)c3ccccc3)cc2)c1	nt	10µM*	nt	3.3µM*	-23%	nt
COc1ccc(NC(=O)C2CCCN(C(=O)c3cnn(-c4ccccc4)c3-n3cccc3)C2)cc1 (configuration not stated)	nt	?	nt	10µM*	-28%	nt
Cc1cccc(Nc2nnc(-c3ccc(C)c(S(=O)(=O)N4CCCCC4)c3)c3ccccc23)c1	nt	?	nt	?	-4%	nt
Cc1c(C)n(Cc2ccncc2)c2ncnc(NCc3ccncc3)c12	nt	nt	nt	nt	202%	nt
CCc1cccc2c(C(C)=O)cn(CC(=O)NC3CC3)c12	nt	nt	nt	nt	32µM*	nt
Cc1cccc(NC(=O)c2ccccc2NC(=O)c2nc(-c3ccccc3)oc2C)c1	nt	nt	nt	nt	35µM*	nt
CCCCN1CC[C@H]2C=CC[C@@H](C(=O)Nc3ccccc3)[C@H]2C1=O	nt	?	nt	-5%	-3%	nt
CCc1ccc2oc(=O)cc(CN3CCN(CC(=O)NC4CCCC4)CC3)c2c1	nt	nt	nt	nt	-8%	nt
CN(C)c1ccc(C(C(=O)NCC2CCCO2)N(C(=O)c2snc(C(N)=O)c2N)c2ccc3c(c2)OCO3)cc1 (configuration not stated)	21µM*	0%	-18%	?	1%	?
O=C(NC1CCCCC1)C(c1ccccc1)n1c(=O)c(-c2ccco2)nc2ccccc21 (configuration not stated)	nt	18µM*	nt	21µM*	?	nt
O=C(COC(=O)C1CC1)Nc1nc(-c2ccc(F)c(F)c2)cs1	?	21µM*	nt	10µM*	0%	nt
Cc1ccc(S(=O)(=O)N2CCN(c3nc(-c4ccnnc4)nc4ccccc34)CC2)cc1	nt	?	nt	16µM*	nt	nt

High-throughput results as filed in PubChem BioAssay.
